Here are results for twelve compounds from PubChem BioAssay (NCI).

The panel holds about 83,000 compounds, 20% with a hit somewhere; the sample as a whole holds those more often.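 Percent growth is the endpoint: 0 to 100 indicates growth inhibition (40 means 60% inhibition), 0 means no net growth, and negative values indicate cell death.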 A number with no mark means an inactive call. Calls of active or inactive are those of the source. The calls were made as follows: active = growth percent below 10; inactive = the rest.

The test has as its system MDA-MB-468 breast. Put plainly: NCI-60 one-dose screen, 48 h (100 = growth as untreated, 0 = no growth, -100 = all killed). The settings on record: 10 µM unless noted.
With `C=CC(=O)N[C@@H](/C=C/C(=O)OCC)Cc1ccc(-c2cc(Cl)cc(Cl)c2)cc1`, the growth was 1.83% (active). As for `COc1cc(-c2nn(C(C)(C)C)cc2-c2ccnc(NCCCNS(=O)(=O)c3ccc(F)cc3)n2)ccc1Cl`, the growth was 72.9%. For `S=C(Nc1ccc(C2=NCCN2)cc1)Nc1ccc(C2=NCCN2)cc1`, the growth is 67.6%. As for `C=C(C)[C@@H]1CC[C@]2(C(=O)O)CC[C@]3(C)[C@H](CC[C@@H]4[C@@]5(C)CCC(N)C(C)(C)[C@@H]5CC[C@]43C)[C@@H]12` (some centres not stated), the growth is -23.2% (active). Regarding `O=C(NCCNC(=O)c1cc(S(=O)(=O)NCCc2ccccc2)c(O)c(O)c1O)c1cc(S(=O)(=O)NCCc2ccccc2)c(O)c(O)c1O`, the growth was 83.2%. On to `O=C1/C(=C\c2ccc(Cl)cc2)CN(C(=S)Nc2ccccc2)C/C1=C\c1ccc(Cl)cc1`, for which the growth was -64.4% (active). `CCN(C(=O)N1CCN(c2cc3c(cc2F)c(=O)c(C(=O)O)cn3C2CC2)CC1)c1nc(-c2ccc(Cl)cc2)cs1`: the growth was -2.66% (active).

Regarding `COc1ccccc1/C(C)=N/NC(=O)CSc1nc2ccccc2c(=O)n1Cc1ccc(S(N)(=O)=O)cc1`, the growth is 98.8%.

In the case of `COc1ccc(C(=O)c2sc3nc(-c4cccs4)ccc3c2N)cc1OC`, the growth is 8.13% (active).

`CNS(=O)(=O)c1n[nH]nc1-c1cc(C(C)(C)C)c(O)c(C(C)(C)C)c1`: the growth was 92.2%.

In the case of `CC(CSc1n[nH]c(=S)s1)c1ccccc1` (configuration not stated), the growth was 114%. Consider `CCC[CH2][Sn]1([CH2]CCC)[O]C2C(CO)OC(n3ccc(N)nc3=O)C2[O]1` (configuration not stated), for which the growth was -82.9% (active).
